From PubChem BioAssay (Tox21)
Results filed as inconclusive are left out. The source made the active and inactive calls. Unless noted, calls come from the whole dose curve.

Columns and labels:
[1] = Nuclear factor erythroid 2-related factor 2/antioxidant responsive element (Nrf2/ARE) small molecule agonists: qHTS cell viability counter screen in human keratinocytes (AID 1919968; active = well fitted curve in the direction sought with a large enough effect in the repeat runs; an effect the other way counts as inactive or inconclusive; note: nearly all actives have a fitted effect of over 55% in size)
Outline: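 In human HaCaT keratinocytes stably expressing an ARE-driven luciferase, compound exposure lasted 23 h at 37 C under 5% CO2. Viable cells are quantified with a protease-based fluorogenic reagent (CellTiter-Fluor) read 1 h after addition.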

[2] = biological target: Gonadotropin-releasing hormone receptor (Homo sapiens) (UniProt P30968); assay: Human gonadotropin-releasing hormone receptor (GnRHR) small molecule agonists, calcium flux assay in GnRHR-HEK293 cells (AID 1920063); note: nearly all actives have a fitted effect of over 35% in size
Outline: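 Intracellular calcium rise is the read-out: engineered human GnRHR HEK293 cells, dye-loaded, are exposed to DMSO-dissolved compounds and fluorescence at Ex/Em 480/540 is tracked for 3 min.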

[3] = biological target: KiSS-1 receptor (Homo sapiens) (UniProt Q969F8); assay: Human kisspeptin (KISS1R) small molecule agonists, calcium flux assay in KISS1R-HEK293 cells (AID 1920064; active = well fitted curve in the direction sought with a large enough effect in the repeat runs; an effect the other way counts as inactive or inconclusive)
Outline: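 Concentration-response testing used 15 concentrations in triplicate on human KISS1R-expressing HEK293 cells. Calcium-dependent fluorescence (Ex/Em 480/540) was followed kinetically for 3 min after compound transfer.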

[4] = G protein-coupled receptor (GPCR) small molecule agonists, calcium flux assay: HEK293 wild type cell line counter screen (AID 1920065)
Outline: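 Fluorescence intensity signals activation. After overnight (18 h) culture and a 1 h calcium dye load at 37 C, compounds are added by pin tool and the plate read at 480/540 nm for 3 min in 1 s steps.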

[5] = p53 small molecule agonists, cell-based qHTS assay with human liver microsomes: qHTS cell viability counter screen (AID 1963579); note: nearly all actives have a fitted effect of over 45% in size
Outline: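 HLM-supplemented (0.5 mg/mL final) and NADPH-supplemented (0.5 mg/mL final) p53RE-bla cultures, 4,000 cells per well, were dosed with compounds in DMSO for 16 h at 37 C; luminescent ATP detection (CellTiter-Glo, 30 min, room temperature) quantified surviving cells.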

[6] = p53 small molecule agonists, cell-based qHTS assay with rat liver microsomes: qHTS cell viability counter screen (AID 1963580); note: nearly all actives have a fitted effect of over 45% in size
Outline: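 Cytotoxicity counter screen: intracellular ATP read by CellTiter-Glo luminescence in the p53 reporter wells. HCT-116 p53RE-bla cells were treated for 16 h at 37 C alongside rat liver microsomes and NADPH, each 0.5 mg/mL final.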

[7] = p53 small molecule agonists, cell-based qHTS assay: qHTS cell viability counter screen (AID 1963581); note: nearly all actives have a fitted effect of over 45% in size
Outline: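 Luminescence from CellTiter-Glo, reflecting ATP content, serves as the cytotoxicity measure; it is taken after the 2 h reporter substrate step in HCT-116 p53RE-bla cells dosed for 16 h at 37 C.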

[8] = biological target: 5-hydroxytryptamine receptor 2A (Homo sapiens) (UniProt P28223); assay: 5-hydroxytryptamine receptor 2A (HTR2A) small molecule antagonists, cell-based qHTS assay (AID 1963586); note: nearly all actives have a fitted effect of over 45% in size
Outline: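 CHO cells stably expressing human HTR2A were plated for 18 h at 37 C, then loaded with calcium dye for 1 h. Compounds were preincubated 5 min at room temperature before DOI (4 nM solution) was added. Kinetic fluorescence was read for 3 min.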

[9] = biological target: 5-hydroxytryptamine receptor 2A (Homo sapiens) (UniProt P28223); assay: 5-hydroxytryptamine receptor 2A (HTR2A) small molecule agonists, cell-based qHTS assay (AID 1963587); note: nearly all actives have a fitted effect of over 30% in size; note: potency is the fitted concentration of half-maximal effect
Outline: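 Kinetic calcium-flux fluorescence (2 min, 1 sec intervals) after compound addition in agonist mode. HTR2A-CHO cells were cultured 18 h, then dye-loaded 1 h at 37 C.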

[10] = biological target: Muscarinic acetylcholine receptor M1 (Homo sapiens) (UniProt P11229); assay: Cholinergic receptor muscarinic 1 (CHRM1) small molecule antagonists, cell-based qHTS assay (AID 1963588); note: nearly all actives have a fitted effect of over 40% in size
Outline: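 Compounds were tested at 15 concentrations in three independent runs. Dye-loaded CHRM1-CHO cells were exposed 5 min at room temperature before stimulation by acetylcholine added at 50nM. Intracellular calcium was read kinetically on FDSS for 3 min.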

[11] = biological target: Muscarinic acetylcholine receptor M1 (Homo sapiens) (UniProt P11229); assay: Cholinergic receptor muscarinic 1 (CHRM1) small molecule agonists, cell-based qHTS assay (AID 1963589); note: nearly all actives have a fitted effect of over 35% in size
Outline: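 Fluorescent calcium dye reports M1 activation in stably transfected CHO cells. Compounds, 15 concentrations, added after 1 h dye loading at 37 C; kinetic reading at 1 sec intervals.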

[12] = cAMP Responsive Elements (CRE) small molecule antagonists, cell-based qHTS assay (AID 1963591; active = well fitted inhibition curve with a large enough effect in the signal ratio in the repeat runs, not every such curve was filed as active; the % refers to the signal ratio)
Outline: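 Stimulation used NKH477 at a final 0.25 uM for 3 h in compound-treated CRE-bla HEK293T cells, seeded 18 h beforehand. Reporter activity was measured with LiveBLAzer B/G FRET substrate after 2 h at room temperature.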

[13] = biological target: Beta-2 adrenergic receptor (Homo sapiens) (UniProt P07550); assay: Adrenergic beta2 receptor (ADRB2) small molecule antagonists, cell-based qHTS assay (AID 1963592); note: series mostly up to about 92 µM; nearly all actives have a fitted effect of over 50% in size
Outline: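 Assay format: CHO-ADRB2 cells, 18-20hr seeding at 37C/5% CO2, then compound plus 1nM isoproterenol agonist mix for 0.5hr RT. Homogeneous time-resolved fluorescence cAMP detection after 1hr, expressed as 665/615 nm ratio.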

[14] = biological target: D(2) dopamine receptor (Homo sapiens) (UniProt P14416); assay: Dopamine D2 receptor (DRD2) small molecule agonists, cell-based qHTS assay (AID 1963594); note: nearly all actives have a fitted effect of over 35% in size
Outline: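 cAMP accumulation in DRD2-HEK293 cells measured by HTRF after 1 h detection; compounds added 10 min before NKH477 (200nM […]) forskolin-analogue stimulation, 30 min at room temperature, with Ro20-1724 present at 0.1 mM final.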

[15] = cAMP Responsive Elements (CRE) small molecule agonists, cell-based qHTS assay (AID 1963590)
Outline: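 Compound exposure lasted 3 h at 37 C/5% CO2 in CRE-bla HEK 293T cells grown in assay medium with 10% dialyzed FBS and 25 mM HEPES. Reporter signal came from LiveBLAzer B/G FRET substrate, 2 h, room temperature.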

[16] = biological target: D(2) dopamine receptor (Homo sapiens) (UniProt P14416); assay: Dopamine D2 receptor (DRD2) small molecule antagonists, cell-based qHTS assay (AID 1963595; active = well fitted inhibition curve with a large enough effect in the signal ratio in the repeat runs, with a control signal flat; the % refers to the signal ratio)
Outline: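 Cells were plated and grown for 24 h at 37 °C. Ro20-1724 (0.1 mM final) went in first, then compound for 10 min. NKH477 (200 nM) with quinpirole (12 nM) followed for 30 min at RT, then HTRF detection reagents for 1 h.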

[17] = biological target: Beta-2 adrenergic receptor (Homo sapiens) (UniProt P07550); assay: Adrenergic beta2 receptor (ADRB2) small molecule agonists, cell-based qHTS assay (AID 1963593);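 note: CHO cells stably overexpressing human ADRB2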
Outline: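 CHO cells stably over-expressing ADRB2 were plated overnight at 37C, then dosed with compounds plus a stimulation mix containing 100uM IBMX and 25uM Ro-20-1724 for 0.5hr at room temperature. cAMP was measured by HTRF competition, 1hr.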

[18] = p53 small molecule agonists, cell-based qHTS assay with rat liver microsomes (AID 1963578)
Outline: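 Compound in DMSO added to p53RE-bla cells 5 h post-plating; rat microsomes/NADPH 0.5 mg/mL final; 16 h, 37 C; LiveBLAzer 2 h RT.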

[19] = p53 small molecule agonists, cell-based qHTS assay (AID 1963582; active = well fitted activation curve with a large enough effect in the signal ratio in the repeat runs, not every such curve was filed as active; the % refers to the signal ratio)
Outline: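 After plating, p53RE-bla cells sat 5 h in the incubator; compounds or DMSO vehicle were pinned in; a 16 h incubation at 37 C followed; FRET substrate was added and, 2 h later at RT, fluorescence was measured.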
% is set by controls: 0 for no effect and ±100 for the full control effect.

Sequence of D(2) dopamine receptor (Homo sapiens) (P14416 whole entry, looked up): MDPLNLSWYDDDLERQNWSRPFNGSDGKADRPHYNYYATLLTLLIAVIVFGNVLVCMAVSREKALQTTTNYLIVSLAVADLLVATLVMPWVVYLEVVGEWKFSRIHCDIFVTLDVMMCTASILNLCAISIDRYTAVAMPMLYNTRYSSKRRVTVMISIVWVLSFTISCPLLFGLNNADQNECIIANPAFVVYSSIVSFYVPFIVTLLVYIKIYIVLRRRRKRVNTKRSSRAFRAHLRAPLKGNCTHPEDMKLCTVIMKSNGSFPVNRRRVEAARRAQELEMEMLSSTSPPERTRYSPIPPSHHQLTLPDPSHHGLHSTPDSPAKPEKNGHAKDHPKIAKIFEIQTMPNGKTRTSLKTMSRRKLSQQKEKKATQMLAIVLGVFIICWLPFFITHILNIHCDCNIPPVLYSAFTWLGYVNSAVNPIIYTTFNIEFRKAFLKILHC
Sequence of KiSS-1 receptor (Homo sapiens) (Q969F8 whole entry, looked up): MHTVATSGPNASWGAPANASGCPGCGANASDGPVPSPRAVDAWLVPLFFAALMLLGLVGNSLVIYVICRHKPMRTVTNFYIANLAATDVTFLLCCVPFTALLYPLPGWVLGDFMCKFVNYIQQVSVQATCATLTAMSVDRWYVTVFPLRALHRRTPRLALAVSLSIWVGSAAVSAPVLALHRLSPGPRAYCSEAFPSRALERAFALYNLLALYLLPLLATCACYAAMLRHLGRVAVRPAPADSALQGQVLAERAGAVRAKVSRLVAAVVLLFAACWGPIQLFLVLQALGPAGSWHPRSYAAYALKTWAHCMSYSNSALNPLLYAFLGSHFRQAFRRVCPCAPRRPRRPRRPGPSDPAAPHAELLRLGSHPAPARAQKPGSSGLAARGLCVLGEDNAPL
Sequence of Muscarinic acetylcholine receptor M1 (Homo sapiens) (P11229 whole entry, looked up): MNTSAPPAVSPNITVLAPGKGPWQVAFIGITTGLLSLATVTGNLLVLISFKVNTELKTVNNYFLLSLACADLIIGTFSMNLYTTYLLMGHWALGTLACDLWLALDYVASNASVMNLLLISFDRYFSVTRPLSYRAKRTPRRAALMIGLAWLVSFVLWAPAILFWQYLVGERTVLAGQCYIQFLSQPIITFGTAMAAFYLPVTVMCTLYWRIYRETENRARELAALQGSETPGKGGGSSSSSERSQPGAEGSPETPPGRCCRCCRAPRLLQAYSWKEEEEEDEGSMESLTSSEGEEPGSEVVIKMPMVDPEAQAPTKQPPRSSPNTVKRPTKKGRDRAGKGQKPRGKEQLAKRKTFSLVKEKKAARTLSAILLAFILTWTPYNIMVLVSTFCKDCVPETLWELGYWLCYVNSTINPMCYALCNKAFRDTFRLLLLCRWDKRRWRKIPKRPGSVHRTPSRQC
Sequence of 5-hydroxytryptamine receptor 2A (Homo sapiens) (P28223 whole entry, looked up): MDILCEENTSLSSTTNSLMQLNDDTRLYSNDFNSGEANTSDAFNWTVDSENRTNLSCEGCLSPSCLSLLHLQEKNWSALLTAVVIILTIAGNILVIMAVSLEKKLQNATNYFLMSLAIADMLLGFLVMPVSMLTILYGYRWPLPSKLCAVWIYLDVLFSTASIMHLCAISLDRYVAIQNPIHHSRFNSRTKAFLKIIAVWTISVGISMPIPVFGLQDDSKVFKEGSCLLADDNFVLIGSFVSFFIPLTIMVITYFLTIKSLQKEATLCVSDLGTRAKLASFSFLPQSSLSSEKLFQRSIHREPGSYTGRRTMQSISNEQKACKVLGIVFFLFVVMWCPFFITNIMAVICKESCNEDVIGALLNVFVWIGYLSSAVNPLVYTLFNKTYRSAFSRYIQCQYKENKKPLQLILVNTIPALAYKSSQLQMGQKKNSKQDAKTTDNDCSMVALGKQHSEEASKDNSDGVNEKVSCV
Sequence of Beta-2 adrenergic receptor (Homo sapiens) (P07550 whole entry, looked up): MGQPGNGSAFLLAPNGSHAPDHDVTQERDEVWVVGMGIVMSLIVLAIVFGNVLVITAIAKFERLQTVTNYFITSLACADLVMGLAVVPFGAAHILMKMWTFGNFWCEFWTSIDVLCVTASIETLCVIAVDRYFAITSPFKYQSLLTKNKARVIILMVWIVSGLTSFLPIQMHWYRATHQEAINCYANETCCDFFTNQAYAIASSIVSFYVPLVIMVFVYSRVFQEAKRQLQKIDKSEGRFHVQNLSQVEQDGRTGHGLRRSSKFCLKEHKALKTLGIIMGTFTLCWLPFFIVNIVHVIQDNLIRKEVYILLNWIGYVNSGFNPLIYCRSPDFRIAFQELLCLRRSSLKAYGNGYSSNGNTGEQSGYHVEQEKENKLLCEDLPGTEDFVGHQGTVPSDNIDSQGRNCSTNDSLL
Sequence of Gonadotropin-releasing hormone receptor (Homo sapiens) (P30968 whole entry, looked up): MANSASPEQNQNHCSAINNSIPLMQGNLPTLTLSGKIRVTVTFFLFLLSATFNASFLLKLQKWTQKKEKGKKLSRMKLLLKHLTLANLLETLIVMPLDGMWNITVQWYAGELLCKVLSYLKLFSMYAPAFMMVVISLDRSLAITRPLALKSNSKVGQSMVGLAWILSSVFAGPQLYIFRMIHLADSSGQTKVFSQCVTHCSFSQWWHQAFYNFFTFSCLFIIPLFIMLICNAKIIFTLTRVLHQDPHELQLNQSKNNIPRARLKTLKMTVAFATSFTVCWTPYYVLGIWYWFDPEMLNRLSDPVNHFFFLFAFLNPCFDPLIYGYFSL

N[C@@H](CCC(=O)N[C@@H](CS)C(=O)NCC(=O)O)C(=O)O
inactive: activity change, negative = cytotoxicity [1] 3.9% [at 19 µM] | activity change [2] 2.39% [at 11.8 µM, active compounds read high] | activation [3] 0.132% [at 15.8 µM] | activation [4] -1.3% [at 11.8 µM] | activity change, negative = cytotoxicity [5] -1.1% [at 13.5 µM] | activity change, negative = cytotoxicity [6] 0.778% [at 13.5 µM] | activity change, negative = cytotoxicity [7] 13.7% [at 13.5 µM] | activity, negative = inhibition [8] -1.78% [at 12.7 µM] | activation [9] 2.78% [at 15.9 µM] | activity, negative = inhibition [10] 11.9% [at 12.6 µM] | activation [11] -0.288% [at 15.8 µM] | activity change, negative = inhibition [12] -10.5% [at 18.9 µM] | activity change, negative = inhibition [13] -5.33% [at 19 µM] | activation [14] -7.59% [at 19 µM]

COP(=O)(OC)OC(c1ccc(Cl)cc1)P(=O)(OC)OC (configuration not stated)
inactive: Potency [1] | Potency [2] | Potency [3] | Potency [4] | Potency [5] | Potency [6] | Potency [7] | Potency [8] | Potency [9] | Potency [10] | Potency [11] | Potency [15] | Potency [13] | Potency [14] | Potency [16]

O=c1[nH]c(=O)n([C@H]2C[C@H](O)[C@@H](CO)O2)cc1C(F)(F)F
inactive: Potency [1] | Potency [2] | Potency [3] | Potency [4] | Potency [5] | Potency [6] | Potency [7] | Potency [8] | Potency [9] | Potency [10] | Potency [11] | Potency [12] | Potency [13] | Potency [17] | Potency [14] | Potency [16]

CC(=O)C(=O)CC(C)C
inactive: Potency [1] | Potency [2] | Potency [3] | Potency [4] | Potency [5] | Potency [6] | Potency [7] | Potency [8] | Potency [9] | Potency [10] | Potency [11] | Potency [15] | Potency [12] | Potency [13] | Potency [17] | Potency [14]

CCCC(C)CC (configuration not stated)
inactive: Potency [1] | Potency [2] | Potency [3] | Potency [4] | Potency [18] | Potency [5] | Potency [6] | Potency [19] | Potency [8] | Potency [9] | Potency [10] | Potency [11] | Potency [15] | Potency [12] | Potency [13] | Potency [14] | Potency [16]

CC(C)CCCCCCOC(=O)C1CCCCC1C(=O)OCCCCCCC(C)C (configuration not stated)
inactive: Potency [1] | Potency [2] | Potency [3] | Potency [4] | Potency [5] | Potency [6] | Potency [7] | Potency [8] | Potency [9] | Potency [10] | Potency [11] | Potency [15] | Potency [12] | Potency [13] | Potency [14]

C=C[Si](OC(C)=O)(OC(C)=O)OC(C)=O
inactive: Potency [1] | Potency [2] | Potency [3] | Potency [4] | Potency [18] | Potency [7] | Potency [19] | Potency [8] | Potency [9] | Potency [10] | Potency [11] | Potency [15] | Potency [12] | Potency [13] | Potency [17] | Potency [14] | Potency [16]

CC1CCC(=O)C1=O (configuration not stated)
inactive: Potency [1] | Potency [2] | Potency [3] | Potency [4] | Potency [5] | Potency [6] | Potency [7] | Potency [8] | Potency [9] | Potency [10] | Potency [11] | Potency [15] | Potency [12] | Potency [13] | Potency [14] | Potency [16]

CCc1ccc2c(c1)C(=O)c1ccccc1C2=O
inactive: Potency [1] | Potency [2] | Potency [3] | Potency [4] | Potency [18] | Potency [5] | Potency [7] | Potency [19] | Potency [8] | Potency [9] | Potency [10] | Potency [11] | Potency [13] | Potency [17] | Potency [14] | Potency [16]

CN(C)c1ccc(N=NS(=O)(=O)O)cc1
inactive: Potency [1] | Potency [2] | Potency [3] | Potency [4] | Potency [5] | Potency [6] | Potency [7] | Potency [8] | Potency [11] | Potency [14]

c1cnc(N2CCN(Cc3ccc4c(c3)OCO4)CC2)nc1
inactive: Potency [1] | Potency [2] | Potency [3] | Potency [4] | Potency [18] | Potency [6] | Potency [7] | Potency [19] | Potency [8] | Potency [9] | Potency [10] | Potency [15] | Potency [13] | Potency [16]

CCCCCCCCCCl
inactive: Potency [1] | Potency [2] | Potency [3] | Potency [4] | Potency [5] | Potency [6] | Potency [7] | Potency [8] | Potency [9] | Potency [10] | Potency [11] | Potency [15] | Potency [12] | Potency [13] | Potency [14] | Potency [16]

Cc1c(N)cccc1N
inactive: Potency [1] | Potency [2] | Potency [3] | Potency [4] | Potency [5] | Potency [6] | Potency [7] | Potency [8] | Potency [9] | Potency [10] | Potency [11] | Potency [15] | Potency [12] | Potency [14] | Potency [16]

CCCCN1C(=O)[C@@H]([C@H](O)C2CCCCC2)NC(=O)C12CCN(Cc1ccc(Oc3ccc(C(=O)O)cc3)cc1)CC2
active: Potency [9] 24.5 µM
inactive: Potency [1] | Potency [2] | Potency [3] | Potency [4] | Potency [18] | Potency [5] | Potency [10] | Potency [13] | Potency [16]
